What all share (format): functional
Assay [1] concerns the target Solute carrier family 2, facilitated glucose transporter member 1 (Homo sapiens) (UniProt P11166). Put plainly: ST_JUDE_LEISH: Cytotoxicity at 2uM final concentration against transgenic Leishmania Mexicana promastigotes LmGLUT1 that are glucose transport deficient and complemented with the human glucose transporter GLUT1. Activity is measured by DNA content using SYBR green in vitro.

The target of assay [2] is Hexose transporter 1 (Plasmodium falciparum) (UniProt O97467). Put plainly: ST_JUDE_LEISH: Cytotoxicity at 2uM final concentration against transgenic Leishmania Mexicana promastigotes LmPfHT that are glucose transport deficient and complemented with the Plasmodium falciparum hexose transporter. Activity is measured by DNA content using SYBR green in vitro.
Assay [3] concerns the target Glucose transporter (Leishmania mexicana) (UniProt O61059). In words: ST_JUDE_LEISH: Cytotoxicity at 2uM final concentration against transgenic Leishmania Mexicana promastigotes LmGT2 that are glucose transport deficient and complemented with the L. Mexicana glucose transporter 2. Activity is measured by DNA content using SYBR green in vitro.

For 33 compounds, inhibition results are on record in ChEMBL document CHEMBL3433997, “St. Jude Leishmania screening dataset” (2016).

Chain of Solute carrier family 2, facilitated glucose transporter member 1 (Homo sapiens) (P11166 whole entry): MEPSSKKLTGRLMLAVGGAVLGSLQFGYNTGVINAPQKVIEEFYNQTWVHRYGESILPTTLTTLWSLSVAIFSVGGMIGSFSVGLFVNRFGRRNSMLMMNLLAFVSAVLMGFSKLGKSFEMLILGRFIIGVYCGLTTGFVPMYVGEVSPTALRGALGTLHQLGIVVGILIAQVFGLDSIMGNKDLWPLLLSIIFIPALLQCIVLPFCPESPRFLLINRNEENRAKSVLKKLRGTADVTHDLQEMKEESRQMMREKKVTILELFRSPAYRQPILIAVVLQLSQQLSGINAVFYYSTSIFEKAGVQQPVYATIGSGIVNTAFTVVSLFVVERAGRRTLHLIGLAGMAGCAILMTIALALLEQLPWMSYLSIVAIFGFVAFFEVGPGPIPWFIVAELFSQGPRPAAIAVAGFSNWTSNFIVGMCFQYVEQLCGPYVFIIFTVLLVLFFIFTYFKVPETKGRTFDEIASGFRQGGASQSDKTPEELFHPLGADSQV

The term inhibition denotes the relative decrease from the control value, in per cent. Turning to `Cc1ccc(C(=O)NC2C(=O)NC2c2ccccc2)c(C)c1` (centres undefined), the inhibition in assay [1] stood at 3.72%; in assay [2] it was 4.84%; in assay [3], 2.37%.

Turning to `CN1CCN(CC(=O)Nc2ccc(-c3ccc(-c4nc5ccccc5[nH]4)cc3)cc2)CC1`, the inhibition is 8.17% in assay [1], 6.39% in assay [2] and 9.57% in assay [3].

In the case of `CCCCNc1nc(NCCCC)c2c(C)c(Cc3ccccc3)c(NCCCC)nc2n1`, the inhibition in assay [1] was 39.8%; in assay [2], 43.6%; in assay [3], 12.3%.

`O=C(CSc1nc2ccccc2c(=O)n1C1CC1)Nc1cc(C(F)(F)F)ccc1Cl`: the inhibition is -0.03% in assay [1], -2.91% in assay [2] and 2.43% in assay [3].

`COc1ccc2nccc(NC(=O)N3CCC(NCCOc4cc(F)cc(F)c4)CC3)c2n1`: the results for the inhibition in assay [1], in assay [2] and in assay [3] were 8.02%, 12.1% and -0.77%, respectively.

As for `Cc1n[nH]c2ccc(-c3cc(OC[C@@H](N)Cc4ccccc4)cnc3-c3ccccc3OCc3cccc(F)c3)cc12`, the inhibition was 9.75% in assay [1], 1.05% in assay [2] and -0.42% in assay [3].

Consider `COc1ccc(CCn2c(=N)c(C(=O)NCc3cccnc3)cc3c(=O)n4ccccc4nc32)cc1`, for which the results for the inhibition in assay [1], in assay [2] and in assay [3] were 11.7%, 10.9% and 7.6%, respectively.

Consider `O=C(Cc1cccc(Cl)c1)Nc1cccc(-c2c[nH]c3nc(Nc4cccc(OCc5ccccc5)c4)ncc23)c1`, for which the values for the inhibition in assay [1], in assay [2] and in assay [3] were 6.67%, 6.61% and 5.74%, respectively.

For `COc1ccc2nc(C)cc(Nc3ccc(N4CCN(C)CC4)cc3)c2c1`, the inhibition came to 0.93% in assay [1], 2.03% in assay [2] and 0.99% in assay [3].

`CNCCNCc1cccc(-c2ccc(-c3nc4cc(C(F)(F)F)ccc4[nH]3)cc2)c1`: the results for the inhibition in assay [1], in assay [2] and in assay [3] were 0.41%, 2.51% and 2.03%, respectively.

In the case of `COc1cccc(NC(=O)[C@H](C(C)C)n2c(=O)[nH]c3ccccc3c2=O)c1`, the inhibition in assay [1] amounted to 1.34%; in assay [2], 0.97%; in assay [3], 5.04%.

`Cc1cc(N2CCC(NS(=O)(=O)c3cccc4cccnc34)CC2)nc(Nc2cccc(C#N)c2)n1`: the inhibition in assay [1] turned out to be 51.5%; in assay [2], 54.4%; in assay [3], 44.4%.

Take `CCCCN(C)CC#Cc1ccc2[nH]c(C)c(Cl)c(=O)c2c1`: the inhibition in assay [1] stood at 3.48%; in assay [2] it was 3.22%; in assay [3], 2.37%.

As to `OC1CCCN(Cc2cccc(-c3ccc(-c4nc5cc(F)ccc5[nH]4)cc3)c2)C1` (centres undefined), the inhibition in assay [1] was found to be 4.24%; in assay [2], 3.92%; in assay [3] it was 4.6%.

For the compound `N=C(N)c1ccc(NN=Cc2ccc(Oc3ccc(C(=N)N)cc3)cc2)cc1`, the inhibition in assay [1] came out at 3.43%; in assay [2] it was 3.55%; in assay [3] it was 0.79%.

On to `CN1CCCC1CCCOC(=O)c1ccc(N)cc1` (centres undefined), for which the inhibition was determined as 3.24% in assay [1], 3.07% in assay [2] and 2.42% in assay [3].

For `O=C(Nc1ccc(CN2CCOCC2)cc1)c1ccc(-c2ccc(Br)cc2)o1`, the inhibition is 2.45% in assay [1], 0.46% in assay [2] and -2.23% in assay [3].

As for `COc1ccc(CN2CCN(CCCCNC(=O)c3ccc(NC(=O)c4ccc(Cl)cc4)cc3)CC2)c(OC)c1`, the inhibition in assay [1] came to 6.23%; in assay [2] it was 4.9%; in assay [3] it was 6.03%.

Turning to `Cc1cccc2nc(C(=O)Nc3nc(CN4CCC(C)CC4)cs3)cn12`, the inhibition was -0.22% in assay [1], -1.59% in assay [2] and 1.62% in assay [3].

As to `N#Cc1cccc(Nc2nccc(NCC(O)c3cccc(C(F)(F)F)c3)n2)c1` (centres undefined), the inhibition in assay [1] was 4.68%; in assay [2] it was 3.25%; in assay [3], -3.38%.

For `Cc1nn(C2CCS(=O)(=O)C2)c(C)c1C1Nc2ccccc2C(=O)N1Cc1ccc2c(c1)OCO2` (centres undefined), the inhibition in assay [1] is -0.66%; in assay [2], -0.19%; in assay [3], -1.17%.

As for `Cc1c(F)cc(C(=O)NC2CC2)cc1-c1ccc2c(cnn2S(=O)(=O)c2ccc(F)c(F)c2)c1`, the inhibition in assay [1] stood at 5.87%; in assay [2] it was 5.31%; in assay [3], 5.54%.

Take `Nc1c2ccccc2nc2ccc(-c3ccccc3)cc12`: the inhibition came to 18.4% in assay [1], 14.6% in assay [2] and 13.1% in assay [3].

Consider `CC(NC(=O)c1ccc(O)c(-c2ccc(Cl)c(Cl)c2)c1)C(=O)NC1CCCCC1` (centres undefined), for which the results for the inhibition in assay [1], in assay [2] and in assay [3] were 5.53%, 4.55% and 5.71%, respectively.

In the case of `COc1cc2c(cc1O)[C@@H]1[C@H](O)[C@@H](O)C=C3CCN(C2)[C@H]31`, the inhibition in assay [1] turned out to be 4.04%; in assay [2] it was 3.79%; in assay [3], 1.58%.

With `CCC[C@@H]([C@@H](CC(C)C)C(=O)N[C@@H](CCCCNC(=O)c1cccc(OC)c1)C(=O)Nc1nccs1)N(O)C=O`, the inhibition was determined as 8.94% in assay [1], 10.2% in assay [2] and 5.1% in assay [3].

Turning to `O=C(NCCNc1ccnc(NCc2ccc(F)cc2)n1)c1cc2ccccc2s1`, the inhibition in assay [1] was 4.76%; in assay [2] it was 4.26%; in assay [3], -0.4%.

As to `O=C(c1ccc(-c2cccc(-c3nc4cc(F)ccc4[nH]3)c2)cc1)N1CCCCC1CN1CCC(O)C1` (centres undefined), the inhibition in assay [1] was 4.71%; in assay [2], 4.55%; in assay [3] it was 3.96%.

For `Cc1nc(Nc2ccc(F)cc2)nc(N2CCc3ccccc3[C@@H]2C)c1C`, the inhibition in assay [1] was 3.94%; in assay [2], 5.21%; in assay [3], 1.46%.

Take `CCCNC(=O)c1cncc(-c2ccc(CNC(CC)c3ccccc3)cc2)c1` (centres undefined): the inhibition is -0.02% in assay [1], 0.28% in assay [2] and -0.14% in assay [3].

As for `CCOc1cc(C(=O)NC2CCN(Cc3ccccc3)CC2)ccc1-c1nc2cc(Cl)ccc2[nH]1`, the inhibition in assay [1] was 4.1%; in assay [2], 5.59%; in assay [3], 3.09%.

Turning to `CCc1nc(N)nc(N)c1-c1ccc(C(C)C)cc1`, the results for the inhibition in assay [1], in assay [2] and in assay [3] were 2.65%, 2.31% and 2.86%, respectively.

`CCC(=Cc1cccc([N+](=O)[O-])c1)C(=O)NCC1CCN(c2nc3cc(OC)c(OC)cc3c(=N)[nH]2)CC1`: the inhibition worked out at 5.64% in assay [1], 7.07% in assay [2] and 6.83% in assay [3].
